This note sets out measurements from PubChem BioAssay (EPA / NIEHS).

The nature of assay [1]: CCTE_Mundy_HCI_iCellGluta_NOG_NeuriteLength: CCTE's Neurite Outgrowth Assay in iCellGluta cells for Neurite Length, Mundy Lab (AID 2284318). Summed up:
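Automated high-content imaging of betaIII-tubulin (Alexa Fluor-488) and Hoechst-stained cells gave neurite length, normalized to the DMSO baseline.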

Assay [2] is described as follows: CCTE_Mundy_HCI_iCellGluta_NOG_NeuronCount: CCTE's Neurite Outgrowth Assay in iCellGluta cells for Neuron Count, Mundy Lab (AID 2284340).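 Note: cells fixed about 48 h after compound addition.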 Put shortly:
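Neuron count read by automated high-content imaging of Hoechst 33342 and betaIII-tubulin/Alexa Fluor-488 labelling in human iPSC glutamatergic neurons. Activity fitted relative to DMSO.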

A short description of assay [3]: CCTE_Mundy_HCI_iCellGluta_NOG_NeuriteCount: CCTE's Neurite Outgrowth Assay in iCellGluta cells for Neurite Count, Mundy Lab (AID 2284342).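 Note: chemical exposure about 48 hours starting 2 hours after plating.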
Another assay deals with SERPINA7 (gene 6906). Kind of assay: CCTE_GLTED_hTBG: CCTE's human Thyroxine-binding Globulin (TBG) Inhibition Assay, Great Lakes Toxicology and Ecology Division (GLTED) Lab (AID 2284343).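 Note: active chemicals lower fluorescence versus DMSO baseline by displacing probe.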 Put shortly:
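Fluorescence (ex 380/em 475) reports ANSA displaced from human TBG after a 2 h incubation with test chemical, without cells. Loss of signal indicates displacement, with DMSO serving as baseline.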

The test system of a further assay is IYD (gene 389434). Kind of assay: CCTE_GLTED_hIYD: CCTE's human Iodotyrosine Deiodinase (xIYD) Inhibition Assay, Great Lakes Toxicology and Ecology Division (GLTED) Lab (AID 2284317).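 Note: cell-free human IYD enzyme made in baculovirus insect cells; iodide freed from monoiodotyrosine measured by cerium arsenite color change at 420 nm.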 Summed up:
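Cell-free; baculovirus/insect-cell hIYD + MIT substrate + chemical, 3 h. Dowex column cleanup, then Ce4+/As3+ Sandell-Kolthoff read at A420 nm. Triplicate plates; normalized to 3-nitro-L-tyrosine (positive) and DMSO/NaOH (solvent).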

For a further assay, the system named is TTR (gene 7276). Kind of assay: CCTE_GLTED_hTTR_0.5uM: CCTE's human Transthyretin (hTTR) Inhibition Assay, with 0.5uM TTR, Great Lakes Toxicology and Ecology Division (GLTED) Lab (AID 2284320; active = hit-call score of the fitted dose curve at least 0.9, where 1 is the maximum; inactive = score below 0.9). Summed up: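 Probe (ANSA) displacement from 0.5 uM human transthyretin was followed by fluorescence (ex 380, em 475) after a 2 h incubation with chemical. Activity was scored as signal loss and fitted positively relative to DMSO.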

A short description of assay [4]: Tanguay_ZF_120hpf_MO24: Oregon State University Tanguay Lab 24 Hour Post-fertilization zebrafish Assay for Mortality (AID 2284389; active = hit-call score of the fitted dose curve at least 0.9, where 1 is the maximum; inactive = score below 0.9). Summed up:
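Embryo death at 24 hpf was recorded as present or absent in Tropical 5D zebrafish, dechorionated at 4 hpf and dosed statically from 6 hpf (28C, 0.64% DMSO); 5 uM trimethyltin chloride served as positive control.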

A short description of assay [5]: IUF_NPC2-5_viability_120hr: Viability Assessment at 120 hours in the Leibniz Research Institute for Environmental Medicine (IUF) Neural Progenitor Cell Migration and Differentiation Assay (NPC2-5) (AID 2284312; active = hit-call score of the fitted dose curve at least 0.9, where 1 is the maximum; inactive = score below 0.9). Summed up:
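Human fetal (GW 16-19) neural progenitor spheres of 0.3 mm were plated on poly-D-lysine/laminin in N2 differentiation medium and exposed from day 0 for 120 h, with half-medium refresh at day 3. Viability was read as alamar blue resazurin-to-resorufin fluorescence against DMSO.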

Assay [6] is described as follows: IUF_NPC1_cytotoxicity_72hr: Cytotoxicity Assessment at 72 hours in the Leibniz Research Institute for Environmental Medicine (IUF) Neural Progenitor Cell Proliferation Assay (NPC1) (AID 2284332).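 Note: rising LDH signal means more cytotoxicity.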 Summed up: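 LDH in supernatant, resazurin→resorufin fluorescence (RFU), 72 h exposure, no re-dosing. Cells: primary hNPC spheres, one per well, EGF+FGF medium, 37C/5% CO2, pH 7.2-7.6. Fit: positive direction vs baseline and dynamic range.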

The nature of assay [7]: CCTE_Deisenroth_5AR_NBTE_donor: CCTE's 5alpha-reductase NanoBRET Target Engagement Assay […], Deisenroth Lab (AID 2284319; active = hit-call score of the fitted dose curve at least 0.9, where 1 is the maximum; inactive = score below 0.9). Conditions: actives raise or lower the signal. Put shortly: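 HEK293T cells transiently expressing SRD5A2-NanoLuc, exposed 5 h to chemicals (8 points, 10 nM - 29.9 uM), with testosterone tracer for the final 2 h. Donor luminescence at 460 nm read after Nano-Glo substrate plus extracellular NanoLuc inhibitor; bidirectional fit versus DMSO.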

Assay [8] can be described thus: CCTE_Deisenroth_5AR_NBTE_acceptor: CCTE's 5alpha-reductase NanoBRET Target Engagement Assay - Autofluorescence Screen, Deisenroth Lab (AID 2284321; active = hit-call score of the fitted dose curve at least 0.9, where 1 is the maximum; inactive = score below 0.9;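 note: compound fluorescence in the acceptor channel under 460 nm excitation flags autofluorescence artifacts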). The note with it: actives raise or lower the signal. Put shortly:
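Chemicals diluted to a nominal 100 uM in DMSO were scanned at 460 nm excitation. Samples were read in three independent runs (n=3). Gain or loss of acceptor signal was fitted relative to DMSO.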
A general note: Bioluminescence resonance energy transfer reports proximity on the nanometre scale.

Another assay concerns SRD5A2 (gene 6716). Kind of assay: CCTE_Deisenroth_5AR_NBTE_ratio: CCTE's 5alpha-reductase NanoBRET Target Engagement Assay - Ratio, Deisenroth Lab (AID 2284322; active = hit-call score of the fitted dose curve at least 0.9, where 1 is the maximum; inactive = score below 0.9). Conditions: actives raise or lower the signal. Put shortly: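 SRD5A2-NanoLuc HEK293T; cmpd 10 nM-29.9 uM, 3 h preinc + testosterone tracer 2 h; NanoBRET ratio 650/460; bidirectional fit vs DMSO.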

The structures appear in SMILES notation. Several values for one entry are separate records, joined by “and”; a condition that tells them apart may be missing. Equal values may be shown once. Records with an inconclusive call do not appear. Activity calls are given as the source filed them. Rule for the calls, unless noted: active = hit-call score of the fitted dose curve at least 0.9, where 1 is the maximum; inconclusive = response in the unintended direction; inactive = score below 0.9.

For the molecule `COc1ccc(O)c(C(C)(C)C)c1`, the result in assay [1], in assay [2] and in assay [3] was inactive.
The AC50 is the concentration at which the activity in the assay is half-maximal. For the molecule `O=NN(c1ccccc1)c1ccccc1`, the AC50 with SERPINA7 (gene 6906) was 13.9 µM (active).
Consider `CCOC(=O)C(O)(c1ccc(Cl)cc1)c1ccc(Cl)cc1`, for which, in the assay with SERPINA7 (gene 6906), the AC50 is 7.32 µM (active).
Same read-out and setting: the value for `Cc1ccccc1CO[C@@H]1C[C@@]2(C(C)C)CC[C@]1(C)O2` was 22.9 µM (active).
Turning to `O=C(O)C(F)(F)C(F)(F)C(F)(F)C(F)(F)C(F)(F)C(F)(F)C(F)(F)C(F)(F)C(F)(F)F`, the AC50 in the assay on IYD (gene 389434) is 95.5 µM (active) and 50.9 µM (active); with TTR (gene 7276), 721 nM (active). The molecule was called inactive in assay [2], in assay [3] and in assay [4].
As to `CCOP(=S)(OCC)SCSC(C)(C)C`, the result in assay [5], in assay [1], in assay [6], in assay [2] and in assay [3] was inactive.
Consider `CC(C)(O)C(=O)Nc1ccc([N+](=O)[O-])c(C(F)(F)F)c1`, for which the AC50 with SERPINA7 (gene 6906) was 35.6 µM (active).
On the same count and under the same terms, the figure for `CCC(C)(c1ccc(O)cc1)c1ccc(O)cc1` is 13.7 µM (active).
Take `O=C(O)C(F)(F)C(F)(F)C(F)(F)C(F)(F)C(F)(F)F`: in the assay on TTR (gene 7276), the AC50 is 1460 nM (active). Further, the outcome in assay [4] was inactive.
For `Cc1cc(-c2ccc(N)c(C)c2)ccc1N`, the molecule was called inactive in [7] and in [8]. Further, the AC50 in the assay with SRD5A2 (gene 6716) was 50 µM (active); with SERPINA7 (gene 6906), 26.5 µM (active) and 35.2 µM (active).
Consider `CCCCCCOC(=O)c1ccccc1C(=O)OCCCCCC`, for which the concentration at half-maximal activity (AC50) in the assay with SERPINA7 (gene 6906) is 5.7 µM (active).
`O=S(=O)(O)C(F)(F)C(F)(F)C(F)(F)C(F)(F)C(F)(F)C(F)(F)F`: the molecule was called inactive in assay [5], in assay [1], in assay [6], in assay [2], in [3] and in [4]. Besides, in the assay with TTR (gene 7276), the AC50 is 455 nM (active) and 190 nM (active).
For `O=C(O)C(F)(F)C(F)(F)C(F)(F)C(F)(F)C(F)(F)C(F)(F)C(F)(F)C(F)(F)F`, the AC50 is 91.2 µM (active) with IYD (gene 389434), 435 nM (active) in the assay with TTR (gene 7276) and 86.5 µM (active) in the assay on SERPINA7 (gene 6906). Moreover, the molecule was called inactive in assay [4].
On to `CCCCCCCCCC[N+](C)(C)CCCCCCCCCC`, for which the AC50 in the assay on IYD (gene 389434) was 63.9 µM (active); in [7], 5.89 µM (active); in assay [8], 4.7 µM (active); in the assay with SRD5A2 (gene 6716), 10.3 µM (active).
On to `NS(=O)(=O)C(F)(F)C(F)(F)C(F)(F)C(F)(F)C(F)(F)C(F)(F)C(F)(F)C(F)(F)F`, for which the AC50 is 46.1 µM (active) in the assay on IYD (gene 389434) and 807 nM (active) with TTR (gene 7276). In addition, the result in assay [1], in [2], in assay [3] and in assay [4] was inactive.
